Bioassay records as filed in PubChem BioAssay.
Pol eta inh-1: DNA polymerase eta (human) inhibition; Q9Y253; recombinant Pol eta, fluorescent DNA replication assay; Potency, µM (highest dose often 114 µM), actives largely listed as inhibitors; 390,000 compounds, 1.2% hits; AID 588591
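Pol eta at 10 nM preincubated with compounds 15 min at room temperature; reaction started with fluorescent substrate (50 nM final) and read kinetically at 0 and 10 min.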
PI5P4K alpha inh: inhibitors of human PI5P4K alpha. 330,000 compounds, 1.2% hits. PI5P4Kalpha enzyme, ADP-Glo luminescence, 60 min; stronger effect = lower value. max response, %. P48426; active = max response of -50% or lower; inconclusive = between -30% and -50%; inactive = -30% or higher; also: value at the top dose of about 77 µM
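Reactions run in 0.038 M HEPES pH 7.4, 0.28 mM EGTA, 0.1% CHAPS and 5% DMSO, with PI5P4Kalpha, substrate, compound and 5 microM ATP final, one hour at room temperature. Readout is ADP-Glo luminescence.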
Pol kappa inh-1: blocks human DNA polymerase kappa activity; Q9UBT6; Potency, µM (highest dose often 107 µM), actives largely listed as inhibitors; 400,000 compounds, 0.53% hits; AID 588579; purified Pol kappa, fluorescent DNA synthesis assay, 10 min
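Here, compound and 10 nM enzyme are combined for 15 min at room temperature; adding 50 nM substrate (final) starts DNA synthesis, tracked by fluorescence at 0 and 10 min against buffer-only wells.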
POLI inh: blocks human DNA polymerase iota activity. Pol iota fluorescent replication assay, 10 min. Q9UNA4. Potency, µM (titrated, usually from 115 µM), hits mostly inhibitors. 390,000 compounds, 1% hits
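Fluorescent replication assay read twice, at 0 min and 10 min after adding 50 nM (final) substrate. Enzyme (10 nM) and compounds were first incubated 15 min at room temperature; enzyme-free buffer wells were negative controls.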
FEN1 inh-1: blocks human flap endonuclease 1. P39748. Recombinant FEN1 flap cleavage, fluorescence, 15 min. Potency, µM (doses to about 114 µM), actives largely listed as inhibitors. 390,000 compounds, 0.35% hits; also: nearly all actives have a fitted effect of over 65% in size
Target sequence (P39748 whole entry, looked up): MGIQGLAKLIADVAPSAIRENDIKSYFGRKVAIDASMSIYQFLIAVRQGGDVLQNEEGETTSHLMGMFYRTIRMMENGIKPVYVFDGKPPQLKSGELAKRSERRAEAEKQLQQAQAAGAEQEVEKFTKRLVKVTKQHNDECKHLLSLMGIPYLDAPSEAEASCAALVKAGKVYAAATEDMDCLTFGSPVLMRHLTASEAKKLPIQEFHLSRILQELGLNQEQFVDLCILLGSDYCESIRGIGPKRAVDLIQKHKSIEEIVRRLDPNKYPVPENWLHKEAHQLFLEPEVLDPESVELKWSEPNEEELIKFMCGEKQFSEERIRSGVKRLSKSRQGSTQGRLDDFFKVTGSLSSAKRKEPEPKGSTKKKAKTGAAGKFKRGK
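Steps: FEN1 (10 nM) dispensed; compound added by pin tool; 15 min at room temperature; substrate added to 50 nM final; reads at 0 min and 15 min; data normalized and fitted (four-parameter Hill).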
Pol beta inh: blocks human DNA polymerase beta activity. P06746. Pol beta primer extension/strand displacement, fluorescence kinetic. Potency, µM (highest dose often 114 µM), actives largely listed as inhibitors. 340,000 compounds, 1.3% hits
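Reaction started by 50 nM substrate onto compound-treated Pol beta (10 nM, 15 min preincubation, room temperature); plates read at 0 min and 10 min. Normalized concentration-effect data fitted by four-parameter Hill equation.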
TbPGK inh: validation of Trypanosoma brucei phosphoglycerate kinase inhibitors; TbPGK coupled GAPDH assay, Kinase-Glo luminescence; shares compounds with Pol kappa inh-1; Potency, µM (highest dose often 57.5 µM), actives largely listed as inhibitors; 500 compounds, 79% hits; also: nearly all actives have a fitted effect of over 65% in size
Pol iota confirm: Confirm cherry-picked inhibitors of human polymerase iota; shares compounds with Pol kappa inh-1; Pol iota primer extension, TAMRA/BHQ fluorescence; Potency, µM, usual class: inhibitors; 1,500 compounds, 77% hits
Pol kappa inh-2: confirmation of human DNA polymerase kappa inhibitors; shares compounds with Pol eta inh-1; purified Pol-kappa, fluorescent strand-displacement substrate; Potency, µM, most hits filed as inhibitors; 920 compounds, 76% hits; AID 720501
Pol eta inh-2: Pol eta (human) inhibition, cherry-pick confirmation; shares compounds with Pol eta inh-1; Pol eta primer extension, TAMRA/BHQ fluorescence, 10 min; Potency, µM, actives largely listed as inhibitors; 2,600 compounds, 64% hits
FEN1 inh-2: FEN1 inhibition, cherry-pick retest; Potency, µM, usual class: inhibitors; shares compounds with FEN1 inh-1; 880 compounds, 79% hits; FEN1 flap cleavage, TAMRA/BHQ2 fluorogenic DNA substrate; AID 720498; also: nearly all actives have a fitted effect of over 60% in size
A number is an active result; 0 = inactive; ? = inconclusive; - = not tested or not shown; [ ] = remark or other dose. Rows were chosen to be rich in hits. Some 2.8% of all compounds tested hit in one or more screens of this group. Unless noted, calls follow the shape of the dose curve; as a rule, active = well fitted curve in the direction sought with a large enough effect; inconclusive = small, poorly fitted or top-dose-only effect, or another doubt; inactive = no such curve, though single readings can be large; an effect the other way counts as inactive or inconclusive.

SMILES	Pol eta inh-1	PI5P4K alpha inh	Pol kappa inh-1	POLI inh	FEN1 inh-1	Pol beta inh	Pol iota confirm	Pol eta inh-2	FEN1 inh-2	others
CCOc1cc(CNc2ccc3c(c2)CCC3)ccc1O	0	0	0	?	0	0	-	-	-
Cc1ccc(C(=O)Nc2ncc3c(n2)CC(c2ccco2)CC3=O)cc1 (stereo unspecified)	0	-	0	?	0	0	-	-	-
O=C(O)Cc1c[nH]c2cccc(O)c12	8.9µM	?	22µM	?	50µM	18µM	19	7.6	48
CN(C)/C=C1\SC(=S)N(c2ccc(Br)cc2)C1=O	?	0	?	40µM	?	?	19	76	34
COC(=O)CSc1cc(C)nc2ccc(OC)cc12	0	0	0	0	0	0	-	-	-
O=c1[nH]c(=S)[nH]c2c1C(c1ccc(Br)cc1)c1c([nH]c(=S)[nH]c1=O)O2	2.2µM	-75	4µM	1µM	18µM	13µM	2.7	1.7	2.1
Cc1cc2nc3c(=O)[nH]c(=O)[nH]c3nc2c([N+](=O)[O-])c1N	3.55µM	-76.4	28.2µM	?	44.7µM	35.5µM	23.8	21.3	37.9	Pol kappa inh-2=16.8
CN1\C(=C/C=C/C=C/C=[N+](C)C)C(C)(C)c2ccccc21	40µM	?	50µM	18µM	89µM	16µM	38	34	85	Pol kappa inh-2=38
CC(=O)Nc1sc2c(c1-c1nc3ccccc3s1)CCN(C(C)C)CC2	-	-	-	-	-	-	67	-	24
CN1/C(=C\C(=O)C[n+]2ccc3ccccc3c2)C(C)(C)c2ccccc21	0	0	0	0	0	0	-	-	-
O=C(COC(=O)c1ccc(S(=O)(=O)NCc2ccco2)cc1)NCc1ccc(F)cc1	0	0	0	0	0	-	-	-	-
N#CNC(=O)c1ccc(-n2cccc2/C=C2\NC(=O)N(CC(=O)Nc3ccc(F)cc3)C2=O)cc1	-	-	-	-	-	-	27	48	34
O=[N+]([O-])c1cc2ccccc2c(O)c1O	4.5µM	?	-	-	-	-	12	7.6	15	Pol kappa inh-2=2.1
NC(=S)NN=C1c2cc(Cl)ccc2-c2c1cc(Cl)cc2[N+](=O)[O-]	0	0	0	0	0	-	-	-	-
OCc1cc2c(cn1)[nH]c1ccccc12	-	-	0[19.4 µM]	-	-	-	-	-	-
Cc1ccc(C)n1-c1cccc(C(=O)O)c1	-	-	-	-	-	1µM	8.44	0.169	21.3	Pol kappa inh-2=?
COc1cc2c(oc(=O)c3cc(C)cc(OC)c32)c2c(C3OC(C)C(O)C(C)(O)C3O)ccc(O)c12 (stereo unspecified)	4µM	0	40µM	14µM	3.5µM	-	30	21	0.85
O=c1cc(-c2ccncc2)oc2c1ccc1ccccc12	0	0	0	0	?	?	-	-	-
O=C(O)C(c1ccccc1)N1C(=O)/C(=C\c2ccc(O)c(O)c2)SC1=S (stereo unspecified)	3.16µM	?	7.08µM	?	?	3.98µM	15	4.78	30.1	Pol kappa inh-2=2.67
COc1ccc(NC(=O)CN2C(=O)N/C(=C\c3cccn3-c3ccc(C(=O)NC#N)cc3)C2=O)cc1	-	-	-	-	-	-	42	60	43	Pol kappa inh-2=19
COc1ccc(-c2csc3nc(C)n(-n4cccc4)c(=O)c23)cc1	0	0	0	0	0	0	-	-	-
O=C(Cc1nc(=O)c2ccccc2s1)Nc1ccccc1	0	0	0	0	0	0	-	-	-
CCn1c(=O)c2sccc2n2c(CCCC(=O)Nc3ccc(Oc4ccccc4)cc3)nnc12	0	-	0	0	0	0	-	-	-
Cc1cccc(N=C2NC(=O)/C(=C/c3cccnc3)S2)c1	0	0	0	?	0	0	-	-	-
CCCn1cnc2c(c1=O)c1nc3ccccc3nc1n2Cc1ccccc1OC	-	-	-	-	-	0	-	-	-
SMILES	Pol eta inh-1	PI5P4K alpha inh	Pol kappa inh-1	POLI inh	FEN1 inh-1	Pol beta inh	Pol iota confirm	Pol eta inh-2	FEN1 inh-2	others
CCOC(=O)Cc1csc(SC(C)C(=O)NC2CCCCC2C)n1 (stereo unspecified)	0	0	0	0	0	-	-	-	-
O=C1C=C(O)c2c(O)cc(O)c(O)c2C1=O	1.58µM	-68.2	2µM	3.55µM	3.55µM	-	3.77	21.3	21.3	TbPGK inh=8.19µM
O=C(CNC(=O)C12CC3CC(CC(C3)C1)C2)N/N=C\c1ccco1	0	0	0	0	0	0	-	-	-
COc1ccc(Cl)cc1N1C(=NC(=O)C2CCCCC2)SC2CS(=O)(=O)CC21 (stereo unspecified)	0	0	0	0	0	0	-	-	-
COCCNC(=O)C(c1ccc(C)o1)N(CC1CCCO1)C(=O)Cn1nnc2ccccc21 (stereo unspecified)	0	0	0	0	0	0	-	-	-
O=C(O)c1ccc(-c2nc3ccccc3s2)o1	0	0	0	?	0	0	-	-	-
CC(=C\c1ccccc1)/C=C1/SC(=O)N(CCCC(=O)Nc2ccc(C(=O)O)cc2)C1=O	0	0	0	0	0	0	-	-	-
CC(=O)Nc1sc2c(c1-c1nc3ccccc3s1)CCN(C(C)C)C2	?	0	?	?	?	3.5µM	19	-	12	Pol kappa inh-2=12
N=C1/C(=C\c2ccc(-c3cccc(C(=O)O)c3)o2)C(=O)N=C2SC=C(c3ccccc3)N12	8.91µM	-98.2	39.8µM	20µM	31.6µM	20µM	29.9	9.53	67.5
CN1/C(=C\C=C2/SC(=S)N(CC(=O)O)C2=O)C(C)(C)c2ccccc21	45µM	0	?	-	?	40µM	38	34	85	Pol kappa inh-2=34
CN(c1ccccc1)c1ccc(/C=C(\CCC(=O)O)c2nc3ccccc3s2)cc1[N+](=O)[O-]	8.9µM	?	?	22µM	?	8.9µM	27	67	67
COc1c(CC=C(C)C)cc(C2CC(=O)c3c(O)cc(O)cc3O2)cc1CC=C(C)C (stereo unspecified)	0	0	0	0	?	0	-	-	-
N#CC(C#N)=C1C=C2C=C(N3CCCCCC3)CCC2CC1 (stereo unspecified)	50µM	0	?	45µM	?	40µM	42	17	67
CCN(CC)C(=O)Cn1cc(S(=O)(=O)CC(=O)NC2CCCCC2)c2ccccc21	0	0	0	0	0	0	-	-	-
COc1cc(OC)c(OC)cc1/C=C/c1ccnc2ccccc12	0	0	0	0	?	-	-	-	-
